Source: PubChem BioAssay (several laboratories)
SDO1 yeast rescue = restores growth of sdo1-depleted yeast | S. cerevisiae sdo1-depleted JHY4D growth rescue, OD600 30 h; hits give high values; pdr5 snq2 efflux-pump mutant strain | z-score at 10 µM | 140,000 tested, 0.21% active | AID 817;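 active = z-score above 3 at both the 24 hr and the 30 hr optical density reads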
MRP1 act = activates MRP-1. viability increase, % at 10 µM. H69AR cells + doxorubicin, viability rescue, CellTiter-Glo. 140,000 tested, 0.61% active. AID 799;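 active = viability gain under doxorubicin at or above a set limit, the compound median plus 3 SD, cut at about 4.7% in these data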;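 also: MRP-1 overexpressing cells given doxorubicin 25 µM after compound pretreatment; 18-22 h compound pretreatment then 72 h with doxorubicin before readout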
Phagocyt inh = macrophage phagocytosis inhibition | J774A.1 macrophage IgG-bead phagocytosis, imaging | inhibition, % at 5 µM | 110,000 tested, 0.07% active | AID 1029;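 active = inhibition above the mean of the plate negative controls plus 5 SD, cut at about 13% in these data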;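 also: phagocytic index as fraction of beads internalized from green versus red external bead signal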
MRP reversal = MRP-mediated drug resistance reversal. 85,000 tested, 0.04% active. differential viability (reversal), % at 10 µM. H69AR cells + 2 uM doxorubicin, CellTiter-Glo, 72 h. AID 602;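 active = viability drop by adding the cancer drug above about 55%, with treated viability meeting a 40% cutoff, limit read from the data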;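 also: larger differential means the compound sensitizes cells more to doxorubicin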
sEH act = increases human soluble epoxide hydrolase activity; P34913; purified human sEH enzymatic activity, activator screen; 91,000 tested, 0.04% active; AID 717; activation, % at 2 µM; in the data active = activation above about 37%
Target sequence (P34913 whole entry, looked up): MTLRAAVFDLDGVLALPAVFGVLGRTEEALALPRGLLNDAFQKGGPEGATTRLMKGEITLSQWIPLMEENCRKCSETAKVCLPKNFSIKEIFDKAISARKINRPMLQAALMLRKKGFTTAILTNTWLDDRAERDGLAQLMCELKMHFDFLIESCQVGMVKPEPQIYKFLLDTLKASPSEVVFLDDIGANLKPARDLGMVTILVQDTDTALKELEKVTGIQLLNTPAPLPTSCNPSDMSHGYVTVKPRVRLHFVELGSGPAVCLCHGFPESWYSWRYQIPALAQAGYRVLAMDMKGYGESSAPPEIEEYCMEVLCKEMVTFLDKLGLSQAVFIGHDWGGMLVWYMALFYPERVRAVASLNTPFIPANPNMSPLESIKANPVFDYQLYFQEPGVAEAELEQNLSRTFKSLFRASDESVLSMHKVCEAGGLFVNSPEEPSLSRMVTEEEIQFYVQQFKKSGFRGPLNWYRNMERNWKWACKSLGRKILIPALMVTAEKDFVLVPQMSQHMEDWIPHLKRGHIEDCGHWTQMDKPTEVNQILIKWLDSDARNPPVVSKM
sEH inhibitor = inhibitors of human soluble epoxide hydrolase | P34913 | recombinant human sEH enzymatic activity assay | inhibition, % at 2 µM | 91,000 tested, 0.34% active | AID 707; in the data active = inhibition above about 80%
Large screens that a line does not name were inactive. Most compounds without a hit are left out; they make up all but 1% or so of the library.

Cc1nn(Cc2c(F)c(F)c(F)c(F)c2F)c(C)c1NC(=O)c1ccc(COc2ccc(Cl)cc2Cl)o1	none (no result: MRP reversal, sEH act, sEH inhibitor)
S=C(Nc1ccccc1Cl)N(CCN1CCCCC1)Cc1ccco1	none (no result: MRP reversal, sEH act, sEH inhibitor)
COC(=O)/C(=C\c1ccc([N+](=O)[O-])o1)NC(=O)c1ccccc1	none (no result: MRP reversal)
Cc1cccc(NC(=O)/C(=C\c2ccc([N+](=O)[O-])o2)NC(=O)c2ccc(Cl)cc2)c1	MRP1 act 5.7 (no result: Phagocyt inh, MRP reversal, sEH act, sEH inhibitor)
Cc1ccc(NC(=O)CCNC(=O)c2ccc(Cl)cc2)cc1F	MRP1 act 5.4 (no result: MRP reversal, sEH act, sEH inhibitor)
COc1ccc(NC(=O)Cn2cc(C(=O)c3ccco3)c3ccccc32)cc1	MRP1 act 6.7
O=C1CN(C(=O)COC(=O)c2cccc(OCc3ccccc3)c2)c2ccccc2N1	none (no result: MRP reversal, sEH act, sEH inhibitor)
CCCCC1S/C(=N/N=C/c2ccc(OC)cc2)N(Cc2ccc(OC)cc2)C1=O (stereo unspecified)	MRP1 act 5.4
C/C(=N\NC(=O)CN1CCOCC1)C(C)(C)C	none (no result: MRP reversal)
N/C(COc1cccc(C(F)(F)F)c1)=N\NC(=O)c1cccnc1Oc1ccccc1	none
COc1ccccc1NS(=O)(=O)c1cccc(C(=O)NN)c1	sEH inhibitor 94
CCCC1S/C(=N/N=C/c2ccc(OC)cc2)N(Cc2ccccc2)C1=O (stereo unspecified)	MRP1 act 6.0
CCOc1ccc(-c2c(=O)n(OCc3ccc([N+](=O)[O-])cc3)c3ccccc3[n+]2[O-])cc1	none (no result: MRP reversal, sEH act, sEH inhibitor)
CCCCCCC(=O)Nc1ccc(C(=O)N/N=C/c2cccnc2)cc1	MRP1 act 9.9 (no result: Phagocyt inh, MRP reversal)
CC(C)(C)c1ccc(OCC(O)CSc2ncn[nH]2)cc1 (stereo unspecified)	MRP1 act 6.8
Cc1ccc(C(c2nnnn2CS(=O)(=O)c2ccc(C)cc2)N2CCN(c3ncccn3)CC2)cc1 (stereo unspecified)	MRP1 act 11 (no result: Phagocyt inh)
Cc1ccc(S(=O)(=O)N/N=C\c2cn(-c3ccccc3)nc2-c2ccccc2)cc1	MRP1 act 6.2 (no result: Phagocyt inh, MRP reversal)
O=C(N/N=C/c1ccncc1)C1C2CCCCCCC21 (stereo unspecified)	none (no result: MRP reversal, sEH act, sEH inhibitor)
CC(C)Cc1nnc(NC(=O)CSc2ncn[nH]2)s1	MRP1 act 5.3 (no result: Phagocyt inh)
Cc1cc(C)c2cc(CN(CC3CCCO3)C(=O)NC3CCCCC3)c(=O)[nH]c2c1 (stereo unspecified)	none (no result: SDO1 yeast rescue, MRP1 act, Phagocyt inh)
O=C(CSc1ncn[nH]1)Nc1nnc(-c2ccccc2)s1	MRP1 act 7.2 (no result: sEH act, sEH inhibitor)
O=C1C2C3C=CC(C4CC34)C2C(=O)N1Cc1ccco1 (stereo unspecified)	none (no result: Phagocyt inh, MRP reversal, sEH act, sEH inhibitor)
O=C(NCCC1=CCCCC1)c1ccc(F)c(S(=O)(=O)N2CCOCC2)c1	sEH inhibitor 97
O=C(c1nn(Cc2ccccc2)c(=O)c2ccccc12)N1CCN(C/C=C/c2ccccc2)CC1	none (no result: Phagocyt inh)
CC(Sc1nc2ccccc2s1)C(=O)Nc1nnc(C(C)C)s1 (stereo unspecified)	sEH act 37
O=C(NC(=S)Nc1nc2ccccc2s1)c1ccco1	none (no result: MRP reversal, sEH act, sEH inhibitor)
CC1CCCN(C(=O)C2CCN(S(=O)(=O)c3cccc4cccnc34)CC2)C1 (stereo unspecified)	none
COc1ccccc1NS(=O)(=O)c1cccc(C(=O)N/N=C2\CC(=O)CC(C)(C)C2)c1	none (no result: MRP reversal, sEH act, sEH inhibitor)
CCOc1cc(CNc2ccc(CNc3ncn[nH]3)cc2)ccc1OCc1ccccc1	none (no result: MRP reversal, sEH act, sEH inhibitor)
CCOC(=O)CSc1nc2ccccc2c(=O)n1CC1CCC(C(=O)NCc2ccco2)CC1 (stereo unspecified)	sEH inhibitor 82 (no result: Phagocyt inh)
Cc1ccc(NC(=O)CN(C)Cc2nc3ccccc3c(=O)[nH]2)c(Br)c1	none
O=C(CSc1ncn[nH]1)NC12CC3CC(CC(C3)C1)C2	MRP1 act 5.1 (no result: Phagocyt inh)
O=C(O)CSc1ncn[nH]1	none
CC(C)CCC1CC(CSC(=N)N)OC1=O (stereo unspecified)	MRP1 act 5.1
CCCC1S/C(=N/N=C/c2ccc(OC)cc2)N(Cc2ccc(OC)cc2)C1=O (stereo unspecified)	none (no result: Phagocyt inh)
CCOC(=O)n1n[n+]([O-])c2ccccc21	none (no result: MRP reversal, sEH act, sEH inhibitor)
O=S(=O)(c1ccccc1F)N(Cc1ccco1)Cc1nnc(-c2ccccc2Br)o1	none
CCCC(=O)NC(=S)Nc1ccc(C(C)=O)cc1	MRP1 act 11 (no result: MRP reversal, sEH act, sEH inhibitor)
Cc1ccc(S(=O)(=O)Cn2nnnc2C(c2ccccn2)N2CCN(c3ccccc3)CC2)cc1 (stereo unspecified)	none (no result: MRP reversal)
CC12CCC(C(=O)N(CSC(=S)N/N=C\c3ccccc3)C1=O)C2(C)C (stereo unspecified)	MRP1 act 4.8 (no result: Phagocyt inh)
CCOC(=O)CSc1nc2ccccc2c(=O)n1CC1CCCC1	none (no result: Phagocyt inh)
COC(=O)c1ccccc1N1C(=O)[C@@H]2C(c3ccc(F)cc3)=NO[C@@H]2C1=O	none
Cc1ccc2nc(Nc3nc(CSc4nc5ccccc5s4)cc(=O)[nH]3)nc(C)c2c1	MRP1 act 11 (no result: MRP reversal, sEH act, sEH inhibitor)
O=C(Nc1ccn(Cc2c(F)c(F)cc(F)c2F)n1)c1ccc(COc2ccc(Cl)cc2Cl)o1	MRP1 act 13 (no result: MRP reversal)
Cc1cc(=O)[nH]c(SCC(=O)Nc2nnc(CC(C)C)s2)n1	none
Cc1ccc(-c2nn(-c3ccccc3)cc2/C=N/NS(=O)(=O)c2ccccc2)cc1	none (no result: Phagocyt inh, MRP reversal)
COC(=O)c1sc2ncn(-n3c(C)ccc3C)c(=O)c2c1C	none
Cc1cc(C)cc(N(CC(=O)N2CCn3c2nc2ccccc23)S(=O)(=O)c2c(C)noc2C)c1	none
CC12CCC(C(=O)N(CSC(=S)N/N=C\c3ccccc3Cl)C1=O)C2(C)C (stereo unspecified)	none (no result: Phagocyt inh)
CCC(=O)Nc1ccc(C(=O)N/N=C/c2cccnc2)cc1	none (no result: Phagocyt inh, MRP reversal)
CC(=O)NCCC(=O)Nc1ccc(C)c(F)c1	none
Cc1ccc(Nc2nc(CSc3nnnn3C)cs2)cc1	MRP1 act 5.4
O=S(=O)(/C=C/c1ccccc1)N1CCN(c2cccc(Cl)c2)CC1	sEH act 38
COc1ccc(-n2c(Cn3c(=O)sc4ccccc43)nnc2SCC(=O)N2CCCC2)cc1	none
CCC(Sc1nc(C)cc(=O)[nH]1)C(=O)Nc1nnc(C)s1 (stereo unspecified)	none
O=[N+]([O-])C(=C1Nc2ccccc2N1)/C(Cl)=C(/Cl)Br	none (no result: MRP reversal, sEH act, sEH inhibitor)
CCOc1ccc(OCC)c(-c2c(=O)n(OCc3ccc(C(C)(C)C)cc3)c3ccccc3[n+]2[O-])c1	MRP1 act 6.6 (no result: Phagocyt inh, MRP reversal)
Cc1ccc(COc2cccc3c2CCN(Cc2ccc(F)cc2)C3=O)cc1	MRP1 act 5.0 (no result: MRP reversal, sEH act, sEH inhibitor)
Cc1ccc(C(C(=O)NC2CCCC2)N2CCc3ccccc32)cc1 (stereo unspecified)	none
Cc1cc(Br)ccc1NC(=O)CNC(=O)CN(C)Cc1nc2ccccc2c(=O)[nH]1	MRP1 act 4.9 (no result: Phagocyt inh)
O=C(O)c1ccc(-n2nnnc2SCc2ccccc2)cc1	MRP reversal 83
COCc1cc(=O)[nH]c(Sc2c(-c3ccccc3)c3ccc(Cl)cc3[nH]c2=O)n1	none (no result: MRP reversal, sEH act, sEH inhibitor)
COc1ccc(CN2C(=O)[C@@H]3C(c4ccc(F)cc4)=NO[C@@H]3C2=O)cc1	sEH act 38
Cc1cc(/C=C(\C#N)C(=O)OCC(=O)NC(=O)NC(C)(C)C)c(C)n1CCC(C)C	MRP reversal 57
